Results: PubChem BioAssay (Tox21)
Several values for one entry are separate records, joined by “and”; a condition that tells them apart may be missing. Identical values can stand only once. Inconclusive results are not listed. Activity calls are given as the source filed them. Unless noted, calls come from the whole dose curve; as a rule, active = well fitted curve in the direction sought with a large enough effect in the repeat runs; inconclusive = weak or mixed curves; inactive = no such curve, though single readings can be large; an effect the other way counts as inactive or inconclusive.

Columns and labels:
[1] = qHTS RealTime-Glo MT Cell Viability Assay in HEK293 cells - 32 hour (AID 1224868); note: nearly all actives have a fitted effect of over 50% in size; note: potency is the fitted concentration of half-maximal effect; for activity change, negative = cytotoxic: top concentration of the series differs between compounds
Outline: (§1)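 Luminescence generated by NanoLuc from substrate produced by living HEK293 cells served as the viability signal. Each value reflects the reading at its stated time point during continuous 40 h compound exposure at 37 C.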

[2] = A CellTox Green Cytotoxicity Assay to monitor cytotoxicity in HEK293 cells - 0 hour (AID 1224869); note: nearly all actives have a fitted effect of over 50% in size
Outline: (§2)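 Read-out: fluorescence of a cell-impermeant cyanine dye staining DNA of dead cells, proportional to cytotoxicity. HEK293, 600 cells/well with reagent, compound (23 nL DMSO) added after 5 h; reads at 0, 8, 16, 24, 32, 40 h.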

[3] = qHTS RealTime-Glo MT Cell Viability Assay in HepG2 cells - 40 hour (AID 1224870); note: nearly all actives have a fitted effect of over 50% in size; note: potency is the fitted concentration of half-maximal effect
Outline: (§3)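 Real-time viability: cells seeded at 600 per well together with NanoLuc and cell-permeant prosubstrate, compounds added after 5 h incubation. Luminescence tracked at 0, 8, 16, 24, 32 and 40 h of exposure.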

[4] = A CellTox Green Cytotoxicity Assay to monitor cytotoxicity in HEK293 cells - 40 hour (AID 1224871); note: nearly all actives have a fitted effect of over 45% in size; note: potency is the fitted concentration of half-maximal effect
Outline: as §2

[5] = qHTS RealTime-Glo MT Cell Viability Assay in HEK293 cells - 16 hour (AID 1224872); note: nearly all actives have a fitted effect of over 50% in size; note: potency is the fitted concentration of half-maximal effect; for activity change, negative = cytotoxicity: top concentration of the series differs between compounds
Outline: as §1

[6] = qHTS RealTime-Glo MT Cell Viability Assay in HepG2 cells - 8 hour (AID 1224873); note: nearly all actives have a fitted effect of over 55% in size; note: potency is the fitted concentration of half-maximal effect
Outline: as §3

[7] = qHTS RealTime-Glo MT Cell Viability Assay in HEK293 cells - 40 hour (AID 1224874); settings: RealTime-Glo luminescence; max response: active compounds read low; note: nearly all actives have a fitted effect of over 50% in size; note: potency is the fitted concentration of half-maximal effect
Outline: (§4)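 Luminescence readout at each listed time point; HEK293, 600 cells/well, RealTime-Glo MT reagent added with cells; compounds pinned (23 nL in DMSO) after 5 h at 37 C; continuous culture at 37 C.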

[8] = A CellTox Green Cytotoxicity Assay to monitor cytotoxicity in HEK293 cells - 24 hour (AID 1224875); note: nearly all actives have a fitted effect of over 45% in size; note: potency is the fitted concentration of half-maximal effect
Outline: as §2

[9] = qHTS RealTime-Glo MT Cell Viability Assay in HepG2 cells - 32 hour (AID 1224877); note: nearly all actives have a fitted effect of over 55% in size; note: potency is the fitted concentration of half-maximal effect
Outline: (§5)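 Tox21 10K library screened in qHTS format on HepG2 cells carrying RealTime-Glo reagents. Compounds were added after a 5 h preincubation, and the luminescent signal from continuous culture was measured repeatedly during 40 h treatment.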

[10] = qHTS RealTime-Glo MT Cell Viability Assay in HEK293 cells - 0 hour (AID 1224880); note: top concentration of the series differs between compounds; nearly all actives have a fitted effect of over 45% in size
Outline: as §4

[11] = qHTS assay to identify small molecule agonists of H2AX - cell viability counter screen (AID 1224847; calls by dose curve; note: nearly all actives have a fitted effect of over 30% in size; note: potency is the fitted concentration of half-maximal effect; for activity change, negative = cytotoxicity: top concentration of the series differs between compounds)
Outline: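 Cytotoxicity counter screen in wild-type CHO-K1 cells: a 3 hr compound treatment at 37C across 15 concentrations, followed by CellTiter-Glo luminescence to gauge viable cells.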

[12] = qHTS RealTime-Glo MT Cell Viability Assay in HepG2 cells - 24 hour (AID 1224867); note: nearly all actives have a fitted effect of over 50% in size; note: potency is the fitted concentration of half-maximal effect
Outline: as §5

[13] = A CellTox Green Cytotoxicity Assay to monitor cytotoxicity in HepG2 cells - 24 hour (AID 1224878); note: nearly all actives have a fitted effect of over 45% in size; note: potency is the fitted concentration of half-maximal effect
Outline: (§6)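 HepG2, 600 cells/well premixed w/ CellTox Green; 5 h settle, 37 C/5% CO2; pintool cpd add (DMSO); 37 C, 40 h; fluorescence read at 0, 8, 16, 24, 32, 40 h.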

[14] = A CellTox Green Cytotoxicity Assay to monitor cytotoxicity in HepG2 cells - 40 hour (AID 1224879); note: nearly all actives have a fitted effect of over 40% in size; note: potency is the fitted concentration of half-maximal effect
Outline: as §6

[15] = qHTS assay to identify small molecule agonists of the hypoxia (HIF-1) signaling pathway (AID 1224846; active = well fitted activation curve with a large enough effect in the signal ratio in the repeat runs, not every such curve was filed as active; the % refers to the signal ratio)
Outline: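 Beta-lactamase FRET read-out (CCF4-AM substrate) from ME-180 cells carrying an HRE-driven bla reporter, after 17 hrs compound exposure at 37C/5% CO2. Cells were seeded at 2,000 per well in 0.5% dialyzed FBS medium and preincubated 5 hrs.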

[16] = A CellTox Green Cytotoxicity Assay to monitor cytotoxicity in HepG2 cells - 16 hour (AID 1224876); note: nearly all actives have a fitted effect of over 45% in size; note: potency is the fitted concentration of half-maximal effect
Outline: as §6

[17] = qHTS assay to identify small molecule agonists of H2AX (AID 1224845; active = well fitted activation curve with a large enough effect in the signal ratio in the repeat runs, not every such curve was filed as active; the % refers to the signal ratio; note: potency is the fitted concentration of half-maximal effect)
Outline: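 Phospho-H2AX Ser139 measured by HTRF (ex 320 nm; em 665 and 620 nm) after 24 hr antibody incubation. Compounds, 15 concentrations, 0.76% DMSO, were applied to CHO-K1 cells for 3hr at 37C before lysis.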

[18] = qHTS assay to identify small molecule antagonists of the estrogen related receptor (ERR) signaling pathway from Tox21 library (AID 1224848); note: nearly all actives have a fitted effect of over 50% in size; note: potency is the fitted concentration of half-maximal effect
Outline: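 Luciferase luminescence (ONE-Glo, 30 min room temperature) was the read-out. Cells of the NTP-supplied ERR line, 2,000 per well, were given 6 h at 37 C before compound addition in DMSO and 18 h exposure at 37 C.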

[19] = qHTS assay to identify small molecule agonists of the estrogen related receptor (ERR) signaling pathway from Tox21 library (AID 1224849; calls by dose curve; note: nearly all actives have a fitted effect of over 15% in size); settings: ERR reporter cell line, ONE-Glo luciferase, 18 h
Outline: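 Luminescence readout (ONE-Glo, 30 min RT) after 18 h compound exposure at 37 C of NTP-supplied ERR reporter cells; cells were plated 6 h before compound addition by pin tool.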

[20] = qHTS assay to identify small molecule agonists of the hypoxia (HIF-1) signaling pathway - cell viability counter screen (AID 1224844; calls by dose curve; note: nearly all actives have a fitted effect of over 50% in size)
Outline: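 CellTiter-Glo luminescence read-out, 30 min RT, taken in the same wells as the beta-lactamase HRE reporter assay; HRE-bla ME-180 cells, 0.5% dialyzed FBS, 17 hr compound treatment at 37C, 5% CO2.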
% is set by controls: 0 for no effect and ±100 for the full control effect.

O=c1c(O)c(-c2ccc(O)cc2O)oc2cc(O)cc(O)c12
inactive: Potency [1] | Potency [2] | Potency [3] | Potency [4] | Potency [5] | Potency [6] | max response [7] 7.77% | Potency [8] | Potency [9] | Potency [10]

Oc1ccccc1O
active: Potency [1] 39.4 µM and 21.9 µM | Potency [5] 55.6 µM and 49 µM | Potency [7] 35.1 µM and 24.5 µM
inactive: Potency [11] | Potency [12] | Potency [2] | Potency [3] | Potency [8] | Potency [9] | Potency [13] | Potency [14]

COC(=O)Nc1nc2ccc(C(=O)c3ccccc3)cc2[nH]1
active: Potency [1] 0.848 µM | Potency [7] 0.477 µM
inactive: Potency [15] | Potency [11] | Potency [12] | Potency [2] | Potency [3] | Potency [6] | Potency [8] | Potency [16] | Potency [9] | Potency [13] | Potency [10]

CN1CCN(Cc2cc(-c3ccc4[nH]c(=O)oc4c3)co2)[C@@H](c2ccc(F)cc2)C1
inactive: Potency [17] | Potency [15] | Potency [2] | Potency [6] | Potency [10]
active: Potency [1] 21.1 µM | Potency [7] 26.5 µM | Potency [13] 42 µM | Potency [14] 42 µM

Nc1cc(Cl)c(O)c(Cl)c1
inactive: Potency [15] | Potency [18] | activity change, positive = activation ([19]; at 92.4 µM (top of the series)) -4.45% | Potency [12] | Potency [2] | Potency [3] | Potency [5] | max response [7] -1.5% | Potency [16] | Potency [9] | Potency [13] | Potency [10]

CCCCCCCCCCCCOCCOCCOCCOCCOCCOCCOCCOCCOCCO
inactive: Potency [17] | activity change, positive = activation ([19]; at 42.5 µM (top of the series)) -54.8% | Potency [2] | Potency [3] | Potency [10]
active: Potency [11] 55.2 µM | Potency [18] 2.98 µM | Potency [1] 5.35 µM | Potency [4] 10.7 µM | Potency [5] 6.01 µM | Potency [7] 4.77 µM | Potency [8] 13.4 µM | Potency [13] 23.9 µM | Potency [14] 23.9 µM

COc1cc2nc(N3CCN(C(=O)c4ccco4)CC3)nc(N)c2cc1OC
inactive: activity change, negative = cytotoxicity [11] -2.17% [at 31.6 µM] | activity change, negative = cytotoxicity [12] -23% [at 15.8 µM] | activity change, negative = cytotoxic [1] -17.7% [at 15.8 µM] | cytotoxicity [2] 2.18% [at 15.8 µM] | cytotoxicity increase [4] 63.2% [at 15.8 µM] | activity change, negative = cytotoxicity [5] -20% [at 15.8 µM] | viability change, negative = cytotoxic [6] -0.626% [at 15.8 µM] | max response [7] -18.8% | activity change [8] 21% [at 15.8 µM, active compounds read high] | cytotoxicity increase [16] 29.2% [at 15.8 µM]
active: Potency [13] 7.37 µM | Potency [14] 10.4 µM

O=C(O)O
inactive: activity change, negative = cytotoxicity [11] -9.67% [at 14 µM] | activity, negative = inhibition [18] 10.7% [at 8.39 µM] | activity change, positive = activation ([19]; at 8.39 µM (top of the series)) 5.47% | activity change, negative = cytotoxic [1] 0.187% [at 6.97 µM] | cytotoxicity [2] 2.74% [at 6.97 µM] | activity change, negative = cytotoxic [3] 19% [at 6.97 µM] | cytotoxicity increase [4] 4.75% [at 6.97 µM] | activity change, negative = cytotoxicity [5] 1.92% [at 6.97 µM] | viability change, negative = cytotoxic [6] -4.4% [at 6.97 µM] | max response [7] -2.54% | activity change [8] 5.15% [at 6.97 µM, active compounds read high] | activity change, negative = cytotoxic [9] 7.61% [at 6.97 µM] | cytotoxicity [13] -2.66% [at 6.97 µM] | cytotoxicity increase [14] -9.85% [at 6.97 µM] | activity change, negative = cytotoxicity [10] 3.17% [at 6.97 µM]
active: Potency [17] 4.88 µM

CC[N+](CC)(CC)CCOc1ccc(/C=C/c2ccccc2)cc1
active: Potency [18] 7.5 µM | Potency [3] 23.9 µM | Potency [4] 6.01 µM | Potency [9] 26.8 µM
inactive: Potency [17] | Potency [15] | activity change, positive = activation ([19]; at 42.5 µM (top of the series)) -43% | Potency [2] | Potency [5] | Potency [6] | Potency [16] | Potency [13] | Potency [10]

O=c1[nH]c(=O)n([C@H]2C[C@H](O)[C@@H](CO)O2)cc1F
active: Potency [7] 0.601 µM | Potency [16] 6.01 µM | Potency [13] 6.01 µM | Potency [14] 5.35 µM
inactive: Potency [20] | Potency [12] | Potency [2] | Potency [4] | Potency [5] | Potency [8] | Potency [9]

CCCc1ccc(OCC(=O)N2CCN(C(=O)COc3ccc(CCC)cc3OC)CC2)c(OC)c1
inactive: Potency [11] | activity change, positive = activation ([19]; at 42.5 µM (top of the series)) -21.5% | Potency [2] | Potency [3] | Potency [8] | Potency [10]
active: Potency [1] 8.49 µM | Potency [5] 9.52 µM | Potency [7] 8.49 µM | Potency [13] 26.8 µM | Potency [14] 21.3 µM

CCCCC(CC)CN1CN(CC(CC)CCCC)CC(C)(N)C1 (stereo not given)
inactive: activity change, positive = activation ([19]; at 42.5 µM (top of the series)) -16.4% | Potency [2]
active: Potency [12] 16.9 µM | Potency [1] 8.49 µM | Potency [3] 21.3 µM | Potency [4] 10.7 µM | Potency [5] 9.52 µM | Potency [6] 19 µM | Potency [7] 9.52 µM | Potency [8] 10.7 µM | Potency [16] 19 µM | Potency [9] 16.9 µM | Potency [13] 19 µM
